The record followed here is PubChem BioAssay AID2315 (National Center for Advancing Translational Sciences (NCATS), 2010).

In general, inhibition refers to the relative decrease from the control value, in per cent.

“And” between values parts separate entries of the source, which are not always exact repeats. Identical values can stand only once. About 27,000 (9.3%) of roughly 290,000 compounds were called active. Cut-off read from the data, not from the text of the source: active = inhibition mostly above about 28% (no sharp cut-off); inactive = mostly below about 43%. The entries come from a sample that favours actives as a whole.

The nature of the assay: A qHTS for Small Molecule Inhibitors of Shiga Toxin. Note: 0% is about no effect. The following applies: Vero cells, Shiga toxin protein synthesis inhibition reporter; at 38.7 µM, hits give high values.
As to `O=c1[nH]cnc(O)c1C(c1ccc(F)cc1)c1c(O)nc[nH]c1=O`, the inhibition was 8.92% (inactive).

Turning to `O=C(O)c1ccccc1C(=O)Nc1nc(-c2ccccc2)cs1`, the inhibition is -11.1% (inactive).

Regarding `COc1ccc(Cl)cc1-n1c(=S)sc2c(=O)n(-c3ccc(F)cc3)c(SCC(=O)O)nc21`, the inhibition is 19.4% (inactive).

In the case of `COc1cc(C2/C(=C(\O)c3ccc4c(c3)CC(C)O4)C(=O)C(=O)N2c2nnc(C)s2)cc(OC)c1OC` (stereo unspecified), the inhibition is -6.77% (inactive).

With `Fc1ccc(COc2cccc(-c3n[nH]c(=S)o3)c2)cc1`, the inhibition was 2.21% (inactive).

For `COc1ccc(N(CC(=O)NCC2CCCO2)C(=O)CCC(=O)Nc2nccs2)c(OC)c1` (stereo unspecified), the inhibition is 16.4% (inactive).

Regarding `CCc1ccc(NC(=O)CN2C(=O)CSC2=O)cc1`, the inhibition is 53.9% (active).

With `CCOC(=O)c1cc(=O)c2ccc(OCc3ccccc3)cc2o1`, the inhibition was -1.81% (inactive).

On to `COc1ccc(-c2nnc(SC(=O)N3c4ccccc4Sc4ccccc43)o2)cc1`, for which the inhibition was 18.6% (inactive).

Regarding `O=C(Nc1cccc(Cl)c1)C1CCCN(c2cnccn2)C1` (stereo unspecified), the inhibition was -10.4% (inactive).

Take `Cc1nonc1C(=O)N/N=C/c1ccc(O)cc1`: the inhibition was 72.1% (active).

For the compound `CC(C)(CCl)C(=O)Nc1ccc(Sc2ccc(F)cc2)cc1`, the inhibition is 83% (active).

As for `CCOC(=O)c1nc(-c2ccc3c(c2)OCO3)[nH]c1C`, the inhibition was 41% (active).

As to `Cc1cc(NC(=O)CSc2nnc(-c3ccc(Cl)s3)o2)no1`, the inhibition is 20.2% (inactive).

`Cc1ccccc1NC(=O)NCc1ccco1`: the inhibition is 18.7% (inactive).

As for `Cc1ccc(CNC(=O)C2(C(F)(F)F)C/C(=C\CCO)CCCO2)o1` (stereo unspecified), the inhibition is -7.08% (inactive).

`O=C(Nc1ccncc1)c1ccc([N+](=O)[O-])cc1Cl`: the inhibition is -1.95% (inactive).

Take `Cc1cc(C)cc(N(CC(=O)N2CC=C(c3ccccc3)CC2)S(=O)(=O)c2c(C)noc2C)c1`: the inhibition was -8.45% (inactive).

As to `S=C(Nc1cccc(Cl)c1)Nc1ccc2c(c1)OCCO2`, the inhibition is 61.2% (active).

For the compound `CCC(=O)Nc1ccc(S(=O)(=O)Nc2c(NC)c3ccccc3oc2=O)cc1`, the inhibition was 8.69% (inactive).

As for `O=C(CSc1cccc[n+]1[O-])c1ccc(Cl)cc1`, the inhibition was 5.16% (inactive).

Regarding `O=C(Nc1ccc(S(=O)(=O)N2CCCCC2)cc1)c1cnccn1`, the inhibition is -1.88% (inactive).

Turning to `COc1ccc(-c2ccc(C3C4C=CCCC4(C)C(=O)N3Cc3ccccc3)c(F)c2)cc1OC` (stereo unspecified), the inhibition is -1.56% (inactive).

Turning to `CCN1C(=S)N[C@@H](CCc2ccccc2)[C@H](C(=O)OC)[C@H]1C`, the inhibition is -2.85% (inactive) and 15.7% (inactive).

As for `O=C(Nc1nc2c(F)cc(F)cc2s1)C1COc2ccccc2O1` (stereo unspecified), the inhibition is 71.8% (active).

Regarding `CCOC(=O)c1c(N)nn(C(=O)c2ccccc2)c1-c1ccccc1`, the inhibition is -3.34% (inactive).

Consider `O=C(Nc1ccccc1N1CCCCC1)c1ccc2nccnc2c1`, for which the inhibition was -14.9% (inactive).

Take `O=C(CN1CCSCC1)N/N=C/c1ccc(Cl)cc1`: the inhibition is 29.2% (inactive).

Turning to `c1ccc(CCc2nc(-c3ccncc3)no2)cc1`, the inhibition was 60.1% (active).

For the compound `Cc1c(CN2CCCC(C(=O)c3cccc(Cl)c3)C2)c(=O)n(-c2ccccc2)n1C` (stereo unspecified), the inhibition was -7.01% (inactive).

For the compound `COc1ccc(/C=C2\N=C3CCCN3C2=O)cc1`, the inhibition is 84.4% (active).

For `CN(C)CCN(Cc1ccccc1)S(=O)(=O)c1csc(C(N)=O)c1`, the inhibition was -1.58% (inactive).

With `COc1ccccc1CNS(=O)(=O)CC12CCC(CC1=O)C2(C)C` (stereo unspecified), the inhibition is -4.21% (inactive).

`COc1ccc(/C=C(/NC(=O)c2ccc(C)cc2)c2nc3ccccc3[nH]2)cc1OC`: the inhibition was -2.72% (inactive).

On to `Cc1ccc(CN2C(=O)N/C(=C/c3cc(C)n(-c4ccccn4)c3C)C2=O)cc1`, for which the inhibition is 31.1% (inactive).

In the case of `CCCCOc1ccc(CSC(=N)N)cc1[N+](=O)[O-]`, the inhibition is -5.85% (inactive).

Regarding `Cc1ccccc1NC(=O)NCC1CCN(Cc2cccc(Cl)c2)CC1`, the inhibition was -1.26% (inactive).

As to `O=C(NCCc1ccc2c(c1)OCCO2)c1cc2ccccc2o1`, the inhibition is 5.6% (inactive).

For the compound `Cc1cc(C)n(-c2nnc(N3CCN(c4ccccc4)CC3)nn2)n1`, the inhibition is 35.7% (active).

In the case of `Cc1ccc(NN=C2C(=O)OC(C)(C)OC2=O)c(C)c1`, the inhibition was 93.9% (active).

Consider `O=C(N/C(=C\c1ccc([N+](=O)[O-])cc1)C(=O)N1CCOCC1)c1cccc(Br)c1`, for which the inhibition was -35.2% (inactive).

`Cc1ccc(C(=O)Cc2nnc(C)s2)cc1`: the inhibition is 58.4% (active).

As to `O=C(OCc1ccc(Br)cc1)c1cccc(-c2nnc(-c3ccccc3)o2)c1`, the inhibition was 31.1% (inactive).

`CCOC(CNC(=O)C1CCN(S(=O)(=O)c2ccc3nc4c(c(C(=O)O)c3c2)CC(C)CC4)CC1)OCC` (stereo unspecified): the inhibition is 16.6% (inactive).

Take `CN1CN(C)c2ccc([N+](=O)[O-])c3cccc1c23`: the inhibition is 4.19% (inactive).

In the case of `CCn1cc(C(=O)OCC(=O)Nc2cccc(C)c2)c(=O)c2ccc(C)nc21`, the inhibition is 12.3% (inactive).

In the case of `Cc1c(C)n(Cc2ccc(Cl)cc2)c2ccc(C(=O)NCCCN3CCOCC3)cc12`, the inhibition is -12.7% (inactive).

On to `Cn1nccc1C(=O)NC1CCCc2c1cnn2-c1ccccc1F` (stereo unspecified), for which the inhibition is -4.18% (inactive).

In the case of `O=C(c1ccc(Cl)cc1)n1cnc2ccccc21`, the inhibition is -4.02% (inactive).

On to `Cc1nnc(SCC(=O)Nc2ccc(S(=O)(=O)Nc3ccc(Cl)nn3)cc2)s1`, for which the inhibition is -5.8% (inactive).

As for `CCC(=O)Nc1ccc(-c2ccc(N3CCCCC3)nn2)cc1`, the inhibition was 63.9% (active).

As for `CCOC(=O)C1CCN(C(=O)C2CCCN(S(=O)(=O)c3ccc(OC)c(Cl)c3)C2)CC1` (stereo unspecified), the inhibition is -2.72% (inactive).

As for `COc1ccc(/C=N/NC(=O)c2ccc(Cl)cc2)cc1COC(C)=O`, the inhibition was -2.77% (inactive).

`C/C(=N\N(C)C)c1ccc(OCCOc2ccc([N+](=O)[O-])cc2)cc1`: the inhibition is 6.72% (inactive).

Consider `COc1cc(NC(=O)C2=C(C)OCCS2)c(Cl)cc1C(=O)NCCN1CCN(C)CC1`, for which the inhibition was -4.3% (inactive).

Take `c1ccc(Cc2ccc(OCCn3ccnc3)cc2)cc1`: the inhibition was 1.57% (inactive).

Consider `C=C1CCN(Cc2ccc(OC)cc2)S(=O)(=O)c2ccccc21`, for which the inhibition was -5.84% (inactive).

Turning to `NC(=S)N/N=C/c1coc2cc(Cl)ccc2c1=O`, the inhibition was 5.66% (inactive).

`COc1cc(NC(=O)c2ccccc2)c(OC)cc1NC(=O)Cc1ccccc1`: the inhibition was -6.61% (inactive).

Regarding `COc1ccc(C2=NN(c3nc4ccccc4s3)C(=O)C2)cc1`, the inhibition is 72.3% (active).

Regarding `Cc1cccc(-n2cnc(C(=O)Nc3cccnc3)c2)n1`, the inhibition is 101% (active).

Turning to `O=C1CN(C(=O)c2ccccc2F)C(c2ccc(F)cc2)c2cc(F)ccc2N1` (stereo unspecified), the inhibition is 18% (inactive).

With `COCCn1cnc2c1c(=O)n(Cc1ccc(Br)cc1)c(=O)n2Cc1ccccc1`, the inhibition was 15.6% (inactive).

As to `CN(C)c1ccc(C(CNC(=O)c2ccc(F)cc2)c2c[nH]c3ccccc23)cc1` (stereo unspecified), the inhibition is 5.91% (inactive).

On to `CCOC(=O)c1cc2ccccc2n1CC(=O)c1ccccc1`, for which the inhibition is 3.23% (inactive).

Consider `O=C(COC(=O)c1c2c(nc3ccccc13)CCCC2)c1ccc(Br)s1`, for which the inhibition was 91.1% (active).

In the case of `Cc1c(/C=N\NC(=O)c2cc3ccccc3o2)c2ccccc2n1C`, the inhibition was 33.2% (inactive).

`Cc1cc(CNC(=O)c2cccc([N+](=O)[O-])c2)c2ccccc2n1`: the inhibition was 54% (inactive).

In the case of `COc1cccc(C2CC(c3cccs3)=NN2C(=O)CSC2=NCCS2)c1OC` (stereo unspecified), the inhibition was -5.1% (inactive).

Take `CC(NC(=O)COc1ccc(-c2ccccc2)cc1)C1CCCO1` (stereo unspecified): the inhibition was 12% (inactive).

With `Cc1occc1C(=O)NNC(=S)NCC(C)C`, the inhibition was -8.32% (inactive).

With `CN(CC(=O)Nc1ccc(F)cc1)C(=O)c1ccc(-c2ccc(Cl)cc2)o1`, the inhibition was 5.28% (inactive).

Regarding `CC(C)C[C@H](NC(=O)N1CCn2c1nc1ccccc12)C(=O)NC1CC1`, the inhibition was 23.3% (inactive).

Consider `COc1ccccc1CCNC(=O)c1c(C)nn(CC(C)C)c1Cl`, for which the inhibition is 62.8% (active).

Take `O=C(O)c1ccc(OCC2CCCO2)cc1` (stereo unspecified): the inhibition was -1.54% (inactive).

As for `COc1ccc(/C=N/NS(=O)(=O)c2ccc(NC(C)=O)cc2)cc1`, the inhibition was 24.7% (inactive).

On to `Cc1cc(OCc2cc(C(=O)NCc3cc(C(C)C)no3)no2)cc(C)c1Cl`, for which the inhibition is 79.8% (active).

Regarding `CCc1ccc2c(c1)C(c1ccc([N+](=O)[O-])cc1)=NNC(c1ccccc1)=N2`, the inhibition is 31.4% (inactive).

In the case of `COc1cccc(C2CC(c3ccccc3)=NN2S(=O)(=O)c2ccccc2)c1OC` (stereo unspecified), the inhibition was -3.39% (inactive).

As for `Cc1cccc(C(=O)Nc2nnc(S(=O)(=O)N3CCCCCC3)s2)c1`, the inhibition was 13.6% (inactive).

Take `O=C(NCCCNc1ccc([N+](=O)[O-])cc1Cl)c1ccccc1F`: the inhibition is -2.91% (inactive).

Regarding `Nc1nc(Nc2ccccc2)nc(NCCO)c1[N+](=O)[O-]`, the inhibition is 16.8% (inactive).

For the compound `COc1cc(Cl)ccc1OCc1cc(C(=O)N(C)CCc2c(C)n[nH]c2C)no1`, the inhibition is 18.3% (inactive).

Regarding `Cc1oc2c(F)c(F)c(F)c(F)c2c1S(=O)(=O)Nc1cccc(C(F)(F)F)c1`, the inhibition was -4.67% (inactive).

`CC(=O)c1ccc2c(c1)c1ccccc1n2CC(C)C`: the inhibition was -9.15% (inactive).

Turning to `C/C(=N\NC(=O)c1cccc([N+](=O)[O-])c1)c1cccnc1`, the inhibition is 11.6% (inactive).

For `CCCCNC(=O)CSc1nnc(-c2ccco2)n1C`, the inhibition was -13.5% (inactive).

Regarding `CCCC(=O)Nc1ccc(Cl)c(NC(=O)c2ccc(Br)o2)c1`, the inhibition is -13.8% (inactive).

In the case of `O=C(c1ccncc1)N1CCN(c2ccc3ccccc3n2)CC1`, the inhibition was -6.23% (inactive).

For `Cn1c2ccccc2c(=O)c2c(=O)n(Cc3ccco3)c(COc3ccccc3)nc21`, the inhibition was 8.54% (inactive).

For the compound `CCc1nnc(NC(=O)CCCSc2nc3ccccc3[nH]2)s1`, the inhibition is 13.8% (inactive).

`OC(c1nnc(-c2ccccc2)o1)c1cccs1` (stereo unspecified): the inhibition was 111% (active).

Consider `Cc1csc(NC(=O)NC2(C(F)(F)F)Oc3ccccc3O2)n1`, for which the inhibition is 24.4% (inactive).

As for `COC(=O)c1cc(NC(=O)c2cccnc2)ccc1N1CCOCC1`, the inhibition is 26.8% (inactive).

As to `C=C(C)C(=O)O[C@H]1C/C(C)=C\C(=O)/C=C(\C)[C@H](O)[C@@H]2OC(=O)C(=C)[C@@H]21`, the inhibition was 60% (active).

As for `CSc1cccc(NC(=O)C2CCCN2S(=O)(=O)c2ccc3c(c2)CCC(=O)N3)c1` (stereo unspecified), the inhibition is 25.9% (active).
